Source: PubChem BioAssay (NCI)
The panel holds about 83,000 compounds, 20% with a hit somewhere; the sample as a whole holds those more often.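 Testing used 96-well plates and a 48-hour single-concentration exposure. Example: -40 means 40% of the starting cells died.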 Values without a mark were called inactive. Calls of active or inactive are those of the source. The calls were made as follows: active = growth percent below 10; inactive = the rest.

Columns and labels:
Experiment in all cases: NCI-60 one-dose screen, 48 h (100 = growth as untreated, 0 = no growth, -100 = all killed)
Settings in all cases: 10 µM unless noted
HCT-15 colon = system: HCT-15 colon
HT29 colon = system: HT29 colon
SNB-75 CNS = system: SNB-75 CNS
SNB-19 CNS = system: SNB-19 CNS
U251 CNS = system: U251 CNS
PC-3 prostate = system: PC-3 prostate
SK-MEL-5 melanoma = system: SK-MEL-5 melanoma
UACC-62 melanoma = system: UACC-62 melanoma
LOX IMVI melanoma = system: LOX IMVI melanoma
SK-MEL-28 melanoma = system: SK-MEL-28 melanoma
SK-MEL-2 melanoma = system: SK-MEL-2 melanoma
EKVX NSCLC = system: EKVX NSCLC
SN12C renal = system: SN12C renal
UO-31 renal = system: UO-31 renal
TK-10 renal = system: TK-10 renal
ACHN renal = system: ACHN renal
CAKI-1 renal = system: CAKI-1 renal
A498 renal = system: A498 renal
CCRF-CEM leukemia = system: CCRF-CEM leukemia
MOLT-4 leukemia = system: MOLT-4 leukemia

SMILES	growth (HCT-15 colon)	growth (HT29 colon)	growth (SNB-75 CNS) [%]	growth (SNB-19 CNS) [%]	growth (U251 CNS)	growth (PC-3 prostate)	growth (SK-MEL-5 melanoma)	growth (UACC-62 melanoma)	growth (LOX IMVI melanoma)	growth (SK-MEL-28 melanoma)	growth (SK-MEL-2 melanoma)	growth (EKVX NSCLC) [%]	growth (SN12C renal) [%]	growth (UO-31 renal)	growth (TK-10 renal)	growth (ACHN renal)	growth (CAKI-1 renal)	growth (A498 renal)	growth (CCRF-CEM leukemia)	growth (MOLT-4 leukemia)
COc1ccc(CNc2c3ccccc3nc3ccc(OC)cc23)cc1	5.34% (active)	-2.9% (active)	27.4	22.7	16.1%	5.53% (active)	11.1%	42.6%	-75.1% (active)	41.3%	40.9%	24.2	20.8	6.24% (active)	33.6%	10.2%	19.9%	-5.96% (active)	19.4%	-0.147% (active)
COc1ccc(NC(=O)Cn2c(=O)sc3c(-c4ccc(Cl)cc4)cc(-c4ccc(Cl)cc4)nc32)cc1	93.3%	82.7%	89.5	105	103%	95.4%	98.6%	85.6%	91.1%	103%	107%	95.4	93.2	81.4%	97.3%	102%	95.3%	129%	112%	95%
CSc1nc(N)c2[nH]c(-c3cc4ccccc4[nH]c3=O)nc2n1	64.8%	94.2%	113	109	84.7%	78.7%	100%	83.4%	69.9%	116%	74.2%	103	85.1	57.3%	106%	61.1%	68.9%	92.4%	91.6%	79.8%
CN1CCC2(CC1)N=C(SCC(=O)Nc1cnc3ccccc3c1)C(c1ccc(Br)cc1)=N2	12%	-67.1% (active)	25.4	40.7	-24.7% (active)	21.3%	-96.2% (active)	-78.9% (active)	-78.5% (active)	-70.1% (active)	-31.2% (active)	37.9	31.1	-12.5% (active)	30.1%	5.39% (active)	8.73% (active)	44.6%	4.53% (active)	1.51% (active)
O=C(CCCN1CCC(O)(c2ccc(Br)cc2)CC1)c1ccc(F)cc1	49.8%	22.1%	67.7	78.4	64.4%	69.7%	-1.83% (active)	43.6%	53.7%	74.6%	100%	91	72.8	45.6%	96.6%	72.5%	82.1%	82.2%	63.8%	60.3%
CC(=O)c1ccc(Br)c([N+](=O)[O-])c1	104%	98%	92.7	98.7	104%	104%	99.9%	111%	90%	118%	102%	104	104	90.7%	91.5%	111%	-7.58% (active)	76.9%	98.1%	96.8%
COc1ccc(-c2nc(SCCC(C)C)nc(Nc3ccc(C(=O)O)cc3)c2C#N)cc1	60.6%	84%	92.2	88.8	81.5%	58.4%	73.9%	86.8%	82.6%	89.7%	70%	87.7	90.6	67%	86.7%	83.9%	92.1%	62.5%	73.5%	78.7%
C=C1C(=O)O[C@H]2[C@H]1CC/C(COC(=O)NCc1c[nH]c3ccc(OC)cc13)=C\CC[C@@]1(C)O[C@@H]21	-26.1% (active)	-53.2% (active)	63.2	64.4	9.85% (active)	-2.65% (active)	15.1%	-31.6% (active)	-59.6% (active)	-23.9% (active)	35.9%	33.9	10.9	-85% (active)	-40.3% (active)	-10.7% (active)	-2.21% (active)	94.1%	-7.78% (active)	2.7% (active)
O=c1c2cc(Br)cc(Br)c2nc(-c2ccc(Cl)cc2)n1/N=C\c1ccccc1F	88.3%	77.3%	13.7	68.8	55.1%	-87.1% (active)	89.4%	70.7%	70.3%	98.4%	78.4%	63.7	58.2	21.6%	33.1%	26.4%	27%	85.6%	71.7%	74%
CCCCn1cnc2c(SCc3ccc([N+](=O)[O-])cc3)nc(N)nc21	88.2%	98.6%	95.7	86	90.6%	89.8%	85.8%	80.4%	88%	117%	91.5%	103	87	65.2%	85%	87.5%	87.7%	86.3%	86.3%	24.3%
c1ccc2oc(-c3cnc4nonc4n3)cc2c1	107%	96.3%	76.6	88.8	103%	92.7%	98.4%	79.6%	94.6%	120%	95%	71.2	93	63.1%	132%	82.3%	86.8%	103%	95.8%	97.2%
O=C(N/N=C\c1cc(Br)ccc1O)c1ccncc1	21.4%	36.3%	76.4	53.7	28.6%	48.3%	39.8%	1.24% (active)	18%	45.8%	31.4%	29.6	46.5	23.4%	43.7%	27.3%	24.7%	74.1%	8.77% (active)	-10.7% (active)
COc1ccccc1/C=C/C(=O)CCC(=O)O	113%	107%	98.5	114	107%	94.5%	109%	108%	99.8%	110%	102%	105	100	85.2%	110%	101%	99%	130%	96.3%	100%
CNCCCn1c2c(c3ccc(Cl)cc3c1=O)C(=O)c1cc(OC)cnc1-2	-57.6% (active)	-80.5% (active)	14.7	28.3	-86.5% (active)	38.6%	32.4%	11%	-83.7% (active)	72.2%	77.3%	63.8	39.7	33.4%	54.2%	19.8%	35.3%	20.5%	-22.5% (active)	-29.9% (active)
COc1ccc(-c2cc(C(=O)Nc3ccc(C)cc3)nc3[nH]c(=O)sc23)cc1	63.8%	81.4%	102	57.7	56.2%	73.8%	37.2%	31.3%	77.7%	70%	29.2%	73.3	58.2	58.3%	61.1%	90.2%	60.6%	9.83% (active)	71.1%	81.5%
